Calls of active or inactive are those of the source. The calls were made as follows: active = hit-call score of the fitted dose curve at least 0.9, where 1 is the maximum; inactive = score below 0.9.
Read-out: Protein phosphatase 2A (PPP2R4), PTPA (gene 5524)
Experiment: LTEA_HepaRG_PPP2R4: Life Technologies and Expression Analysis (LTEA) Assay for Protein phosphatase 2A (PPP2R4) using HepaRG (AID 2283522)
Details: mRNA level, 48 h; actives raise or lower the signal
How it was run: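 Using HepaRG cultures maintained in 0.5% DMSO, chemicals are tested 48 h at up to 100 uM in duplicate. Induction or suppression of PPP2R4 mRNA, measured by qRT-PCR, is fitted bidirectionally against the vehicle baseline.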

Row | Structure (SMILES) | outcome
1 | Nc1cc2c3c(c1)C(c1ccccc1)=N[C@@H](NC(=O)c1cccnc1)C(=O)N3CC2 | inactive
2 | c1nc[nH]n1 | inactive
3 | CCC(C)(C)c1ccc(O)cc1 | inactive
4 | CCOP(=S)(OCC)SCSCC | inactive
5 | CCNc1nc(Cl)nc(NC(C)(C)C)n1 | inactive
6 | CCOC(=O)c1ccccc1C(=O)OCC | inactive
7 | CCOP(=S)(Oc1ccc([N+](=O)[O-])cc1)c1ccccc1 (configuration not stated) | inactive
8 | Nc1ccc(Cl)cc1 | inactive
9 | Cc1ccc(N)cc1N | inactive
10 | CCOc1ccc(C(C)(C)COCc2cccc(Oc3ccccc3)c2)cc1 | inactive
11 | ClC1=C(Cl)C2(Cl)C3C(Cl)C(Cl)CC3C1(Cl)C2(Cl)Cl (configuration not stated) | inactive
12 | CCCCN(CCCC)N=O | inactive
13 | c1ccc(OP(Oc2ccccc2)Oc2ccccc2)cc1 | inactive
14 | CCC1(c2ccccc2)C(=O)N=C(O)NC1=O (configuration not stated) | inactive
15 | Cc1cccc(N)c1 | inactive
16 | CC(C)(C)OOC(C)(C)C | inactive
17 | CCCCCCCc1ccc(O)cc1 | inactive
18 | ClC(Cl)c1ccccc1 | inactive
19 | CCCCN(CCCC)SN(C)C(=O)Oc1cccc2c1OC(C)(C)C2 | inactive
20 | c1cc2c3c(cccc3c1)CC2 | inactive
21 | CN(C)C(=O)Cl | inactive

Read-out: Phosphatase and tensin (PTEN), PTEN (gene 5728)
Experiment: LTEA_HepaRG_PTEN: Life Technologies and Expression Analysis (LTEA) Assay for Phosphatase and tensin (PTEN) using HepaRG (AID 2283523)
Details: mRNA level, 48 h; actives raise or lower the signal
How it was run: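 Expression of PTEN is quantified in the human liver line HepaRG following two days of dosing (top concentration 100 uM, half-log dilutions, 0.5% DMSO). Values derive from bidirectional curve fitting relative to DMSO controls.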

Row | Structure (SMILES) | outcome | AC50
22 | Nc1cc2c3c(c1)C(c1ccccc1)=N[C@@H](NC(=O)c1cccnc1)C(=O)N3CC2 | inactive | –
23 | c1nc[nH]n1 | inactive | –
24 | CCC(C)(C)c1ccc(O)cc1 | inactive | –
25 | CCOP(=S)(OCC)SCSCC | inactive | –
26 | CCNc1nc(Cl)nc(NC(C)(C)C)n1 | inactive | –
27 | CCOC(=O)c1ccccc1C(=O)OCC | inactive | –
28 | CCOP(=S)(Oc1ccc([N+](=O)[O-])cc1)c1ccccc1 (configuration not stated) | – | 42.2 nM (active)
29 | Nc1ccc(Cl)cc1 | inactive | –
30 | Cc1ccc(N)cc1N | inactive | –
31 | CCOc1ccc(C(C)(C)COCc2cccc(Oc3ccccc3)c2)cc1 | inactive | –
32 | ClC1=C(Cl)C2(Cl)C3C(Cl)C(Cl)CC3C1(Cl)C2(Cl)Cl (configuration not stated) | inactive | –
33 | CCCCN(CCCC)N=O | inactive | –
34 | c1ccc(OP(Oc2ccccc2)Oc2ccccc2)cc1 | inactive | –
35 | CCC1(c2ccccc2)C(=O)N=C(O)NC1=O (configuration not stated) | inactive | –
36 | Cc1cccc(N)c1 | inactive | –
37 | CC(C)(C)OOC(C)(C)C | inactive | –
38 | CCCCCCCc1ccc(O)cc1 | inactive | –
39 | ClC(Cl)c1ccccc1 | inactive | –
40 | CCCCN(CCCC)SN(C)C(=O)Oc1cccc2c1OC(C)(C)C2 | inactive | –
41 | c1cc2c3c(cccc3c1)CC2 | inactive | –
42 | CN(C)C(=O)Cl | inactive | –
